Out of some 53,000 sequences screened, about 3,700 (7%) were called active. The entries come from a sample that favours actives as a whole. A number with no mark means an inactive call.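 The calls were made as follows: active = gene knockdowns whose robust z-score for IL-1 alpha signal is at least 2 or at most -2, so actives lie on both sides; inactive = the rest.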
Assay: Components of the Cytosolic LPS Sensing Pathway: Gene Identification via Genome-wide siRNA Screen;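 also: robust z of the log signal after scaling to non-targeting control siRNA wells of the plate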
Details: RAW264.7 macrophages, IL-1a HTRF, actives lie on both sides, screened at 100 nM (by protocol), cells primed 5 h with Pam3CSK4 first
Method in brief: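 Three distinct siRNAs per gene were tested singly at 100 nM in RAW264.7 macrophages. Following Pam3CSK4 priming and 24 hour LipidA transfection, IL-1a secretion was read by HTRF.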

In order of rising z-score:
1. GCCAUUACCCGGUAUAUGATT against Sesn1  -1.96
2. GGUAACAAUCACCAUAUUCTT against 1700029F12Rik  -1.94
3. GCCUCUCAUUAGCAGUCAATT against Fbxl15  -1.92
4. GGACAUUUGAUAUUGAAGATT against B3gnt2  -1.88
5. GGCUUUCUCCAAGCUAUAUTT against Tdgf1  -1.83
6. GGAAAAGUAUCCAUGUCACTT against Impa1  -1.75
7. GGUUCACAAUGGAUUAUGATT against Lrrc25  -1.68
8. GGAUCAACAUGGUCUCCUCTT against Stambpl1  -1.63
9. GGACCUGUGUGCUGAGUUGTT against Matn4  -1.59
10. GCCAGAAAAGUACCACCAGTT against Slc35f4  -1.15
11. GCACGUGAACACAAACCCGTT against Nup50  -1.13
12. GGGUGAAGGUGAAUAUUUATT against Esm1  -1.12
13. GGAGAGACCAGAAUGGUAUTT against Fbxw21  -1.12
14. GGUGAUGCCUUAUUUUGAATT against Ap5s1  -1.1
15. GGUUUUGCACAGCAUUGGUTT against Efna1  -1.02
16. GGAAAGAAGAACCAAGCUCTT against Med6  -1.01
17. GGAAUGCAGAAAUGAAAAATT against Olfr1234  -0.909
18. CCGAAAACUUAUCUAGAAATT against BC023105  -0.846
19. GGAAAAUGUUGAAGUGGAATT against Ndufa5  -0.805
20. GGUAUCACUACUUUUUAGUTT against Eri3  -0.742
21. GGAGUUCGCACAGAAAUUCTT against Dhdh  -0.619
22. CCCAAGCAAUUACAGUACUTT against Olfr263  -0.543
23. GGUAACAAACCGAAAGUAUTT against Polr3k  -0.539
24. GGGUCCUAAGGGAUUUAUUTT against Klf16  -0.49
25. GCCAAAGUAGUUGAACCUUTT against Cibar1  -0.48
26. CCCUGGUGACUACGAGAAUTT against Chrna4  -0.462
27. GGGAGGAUACCUUCUAUGUTT against Atf6b  -0.43
28. GGAAUUGACUUUAAGACAATT against Boll  -0.413
29. GCGAGUACUUACUCUUCGUTT against Rpl3  -0.355
30. GGACUGAACCGUUUUAAAGTT against Fmo3  -0.317
31. CCCAAGCAACCCUUAUCAATT against Mcee  -0.315
32. CCAAGCCAAGCAAUCUUGATT against Chat  -0.247
33. GCAUGGACAAAUGUCCCUGTT against Lce1f  -0.24
34. CCAAUGAGAGUUCUAUGAUTT against Cxxc4  -0.192
35. GCAACAUGUAGGCAACAUCTT against Tmx2  -0.179
36. GGUUGACGAAAUGACUAUATT against Adh4  -0.105
37. GGCUGUAGUUGGCUAACACTT against Slc25a28  -0.103
38. GGUAUUGGAUCAUUUACAATT against Nae1  -0.0968
39. GCAUUCAGAAAGUGUAUAATT against Tspan3  -0.0953
40. GCACCUCUCUACAUUACUGTT against Igflr1  -0.0949
41. GGCAAUGGCACUGAAGUCATT against Olfr994  -0.0376
42. CCCAACUGUCAAAUAAUCCTT against Eddm3b  0.0505
43. GGAGAUGGCUAUAUUCUGATT against Lipa  0.0668
44. GGUCAUUGCAUCUGACAAGTT against Pcdha2  0.109
45. GGAAACCUUUUCAUUAACATT against Il23r  0.138
46. GCCGAUGUCAGUGGUUAAATT against Bmx  0.198
47. CGUUAGCUGUUAUGAUCUATT against Cept1  0.203
48. GCUCAGUUUCUCAUGAAACTT against Tespa1  0.206
49. CGAUUUGCCCAAUAAAGAATT against Scn9a  0.223
50. GGUCAUCAGAAUGUGAAAATT against Zfp354a  0.232
51. GGACAACUUCCUAGGGCUCTT against Esyt3  0.248
52. CUGGAUGCAUUAACUUCUUTT against Olfr1219  0.326
53. GGGUACAGACGAUGUUUGATT against Unc45b  0.347
54. CAGAUCCAUCUCUUAAUGGTT against Olfr204  0.383
55. CCCAUAACCAGAAUUAAAGTT against Wdr64  0.454
56. GGUGUUCAACUCCACUAUGTT against Nhlrc1  0.511
57. CCUGGUAUAUUACCGCUUCTT against P3h4  0.519
58. GGAUCCUGUCCACAAGCACTT against Astn1  0.519
59. GGAUCUCUGGGUCUGAAAATT against Ccz1  0.606
60. GCUAGACUUCUUUGUGCGATT against Abhd8  0.656
61. GGUUGGAGAUCUCAUCUAUTT against Exosc3  0.699
62. GCUUUCAUAGAAUCUUGGCTT against Rnf24  0.709
63. GGAUGAGGACACCAUUGAUTT against Sumo3  0.723
64. GGGUAUAUAAGCAGCACCATT against Rdh9  0.736
65. GAUCAAAGCGGCGUACUACTT against Dnajc30  0.738
66. GGUAUCAGGUACCAACGACTT against Cpne6  0.768
67. GGUUUUCCCACAUGUCAGATT against Zmat5  0.805
68. GGGAGAUUAAUCAAGAACUTT against Ccnc  0.809
69. CGUCUGUCAGAAACUACACTT against Atrnl1  0.864
70. GGGCCUGUACAUCUUCCAATT against Anpep  0.926
71. GGACACAGACAUCCUCUUGTT against Sult5a1  1.04
72. GCAUUGGUGUUUAGUUGGUTT against Gdf2  1.11
73. GGACAUUAGCCAACACAUCTT against Scp2d1  1.17
74. GCAGACCAGACAGUAUUACTT against Zeb1  1.22
75. GGGUAGUUAUGACUAAAUUTT against Etl4  1.31
76. GCACACUACAACGUAUCACTT against Stpg2  1.31
77. CCAAACUUACAAAUAUGCGTT against Sgpp1  1.35
78. GGUGCAUGCACUGAAGAAGTT against Mpv17  1.39
79. GGAAAACACGAGUUUCCCUTT against Arrdc4  1.56
80. CGAAUAGGGAGCCAUAAGATT against Tubb6  1.66
81. GGAACAAGUGUCUGACAGUTT against Emc3  1.82
82. CCCAUCCAAGAUUUGAUUUTT against 2310002L09Rik  1.89
83. GGAGACCUGUGACUCCUUATT against 4932415M13Rik  1.9
84. GGUGUAUUAAAAUGUCAGUTT against Marveld2  1.92
85. GGAUCACUCUAAUUCAGAUTT against Fcamr  1.93

For GCCUCACUCAGCAAAAGGATT against Ttc9c, the z-score was -2.09 (active).
With GGUUUGUGGUGGUAUUUAATT against Man2a2 the z-score was 2.47 (active).
In the case of GGAAUCAAACUGGAUUGAUTT against Pi4k2b, the z-score is reported as 2.01 (active).
With GGACGAAUUUCUUACAGUATT against Mterf4 the z-score was 2.2 (active).
For GCACGUCCAUUCUGCUUUCTT against Smco4, the z-score was 2.4 (active).
With GGCUGAAGACACUGAACACTT against Olfr643 the z-score was -2.51 (active).
For GGCCUAGACAUACAUGAAATT against Bnip3l, the z-score was 2.93 (active).
In the case of GCAUUACUUUAAGCCAUAUTT against Rbl1, the z-score is reported as 3.57 (active).
For GGAGAAUAUUCUCUGUGGATT against Rab11fip5, the z-score was -2.71 (active).
With CGGAAGUAAAAAGAACUACTT against Olfr1321 the z-score was 3.01 (active).
With GGACUUUACAAUAAAACAGTT against Dkk4 the z-score was -2.2 (active).
For GCGCACAGUACAUUCAUUUTT against Drd5, the z-score was 3.62 (active).
With GCUUAAGUGUGAUACAGUGTT against Rars2 the z-score was 2.45 (active).
For GUUACAGCUGCCUUUGUUUTT against Olfr893, the z-score was -2.49 (active).
In the case of GGCAUCAUAAAGCCAGGCATT against Sybu, the z-score is reported as -2.42 (active).
With GGUUAGCAGGGACCUAAUGTT against Zfp94 the z-score was 2.57 (active).
In the case of GGUUCAGAUCCACAGCCAGTT against Asic2, the z-score is reported as -2.12 (active).
With GGGAGAUGUUUGUUUUCAATT against Mmp16 the z-score was 3.52 (active).
With GGCCCUCUGAGAUUAAUGUTT against Nfkbid the z-score was 2.58 (active).
For GGAAGUCAAGCAUAUUGCCTT against Sntb2, the z-score was 3.04 (active).
In the case of GGUAUUUCGAAACCUCCGUTT against H2-Q10, the z-score is reported as 2.01 (active).
In the case of GGAAGAUGGCAAUAAUAACTT against Borcs7, the z-score is reported as -2.26 (active).
With UGAUAUUUGGUGUAUUCAGTT against Olfr972 the z-score was -2.06 (active).
